High-throughput results as filed in PubChem.
HCV inh: qHTS Assay for Inhibitors of Hepatitis C Virus (HCV) | Huh7.5.1 HCVcc-Cre infection, luciferase reporter, 44 h | Potency, µM (top dose mostly 41.8 µM), actives largely listed as inhibitors | 340,000 compounds, 3.4% hits | AID 651820, 2012
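Whole-lifecycle infectious HCVcc-Cre system; cells 1,000/well, compound then virus (~0.5 moi) added 4 h after plating, 44 h culture. Luciferase read 15 sec following 15 min substrate incubation, room temp.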
Pf growth 48h: Primary qHTS for delayed death inhibitors of the malarial parasite plastid, 48 hour incubation. 310,000 compounds, 5.9% hits. P. falciparum luciferase growth in erythrocytes, 48 h. Potency, µM (doses to about 28.7 µM), usual class: inhibitors
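Erythrocytes infected with P. falciparum carrying an integrated firefly luciferase reporter (2% hematocrit, 0.1% parasitemia final) were exposed to compounds in RPMI 1640 with 0.5% Albumax at 37 C, 5% CO2. Growth inhibition was scored as reduced luminescence.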
Pf growth 96h: Primary qHTS for delayed death inhibitors of the malarial parasite plastid, 96 hour incubation; P. falciparum luciferase reporter growth, 96 h; Potency, µM (titrated, usually from 28.7 µM), usual class: inhibitors; 320,000 compounds, 6.9% hits; AID 504834, 2011
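Delayed-death screen, second-generation endpoint: infected erythrocytes, 2% hematocrit, 0.05% parasitemia final; 96 hours at 37 C, 5% CO2; luciferase detection reagent; luminescence decrease equals reduced growth.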
AMA1 RON2 block: qHTS for Inhibitors of AMA1-RON; Towards Development of Antimalarial Drug Lead: Primary Screen; AlphaScreen AMA1-biotinylated RON2 peptide binding; Potency, µM (doses to about 58.2 µM), hits mostly inhibitors; 360,000 compounds, 0.2% hits; also: nearly all actives have a fitted effect of over 45% in size
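AMA1 (3D7) with his tag at 25 nM final met compounds first, then biotinylated RON2 peptide at 25 nM; detection used donor plus acceptor beads, 10 µg/mL apiece, read by AlphaScreen after 30 min at room temperature.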
A number is an active result; [ ] = remark or other dose. In the library only some 11% were active in any assay of this set; here they are far more common. Calls follow the shape of the dose curve; as a rule, active = well fitted curve in the direction sought with a large enough effect; inconclusive = small, poorly fitted or top-dose-only effect, or another doubt; inactive = no such curve, though single readings can be large; an effect the other way counts as inactive or inconclusive.

`O=[N+]([O-])c1cc(C2Nc3cccc4cccc(c34)N2)ccc1Cl` gave HCV inh inconclusive, Pf growth 48h 2.9µM, Pf growth 96h inactive and AMA1 RON2 block inactive.
For CO/N=C/c1ccc(N2CCN(C(=O)c3ccc(Cl)cc3Cl)CC2)c([N+](=O)[O-])c1 the results were HCV inh 8.91µM, Pf growth 48h inactive, Pf growth 96h inactive and AMA1 RON2 block inconclusive.
C=C1C(=O)OC2CC(C)C3C=CC(=O)C3(C)C(O)C12 (stereo not drawn) was read as HCV inh 2.5µM and AMA1 RON2 block inactive.
CC(C)(C)NC(=O)CN(C(=O)CS(=O)CC(=O)Nc1ccc(F)cc1)c1cccc(F)c1 (stereo not drawn) was read as HCV inh inactive, Pf growth 48h inactive, Pf growth 96h inactive and AMA1 RON2 block inactive.
Cc1oc2c(CN3CCCC3)c(O)ccc2c(=O)c1-c1ccc(Cl)cc1 was read as HCV inh inactive, Pf growth 48h inconclusive, Pf growth 96h inactive and AMA1 RON2 block inactive.
Screening CN(C)S(=O)(=O)c1ccc(NC(=O)Cn2nc(-c3ccc4c(c3)OCCO4)ccc2=O)cc1 returned HCV inh inactive and AMA1 RON2 block inactive.
For CCCCCC(=O)Nc1ccc(S(=O)(=O)Nc2nccnc2OC)cc1 the results were HCV inh inactive, Pf growth 48h inactive, Pf growth 96h 2.33µM and AMA1 RON2 block inactive.
`COc1cc(/C=C(\C#N)C(=O)NC(C)C)ccc1OCc1ccc(C(=O)O)cc1` gave HCV inh inactive, Pf growth 48h inactive, Pf growth 96h inactive and AMA1 RON2 block inactive.
Screening C(=N\N=C\c1ccccn1)/c1ccccn1 returned HCV inh inactive, Pf growth 48h 13µM, Pf growth 96h inconclusive and AMA1 RON2 block inactive.
Screening Cc1cccc(Nc2nnc(SCC(=O)NCc3cccs3)s2)c1 returned HCV inh inactive, Pf growth 48h inactive, Pf growth 96h inactive and AMA1 RON2 block inactive.
`O=C(Nc1ccccc1)N(CCCN1CCOCC1)Cc1cc2cc3c(cc2[nH]c1=O)OCCO3` gave HCV inh inactive, Pf growth 48h 13µM, Pf growth 96h inactive and AMA1 RON2 block inactive.
`CC1CCN(CCOCCOc2ccccc2-c2ccccc2)CC1` gave HCV inh inconclusive, Pf growth 48h inconclusive, Pf growth 96h inactive and AMA1 RON2 block inconclusive.
Screening Cc1c(C)n2c(SCC(=O)N3CCCCC3)nnc2[nH]c1=O returned HCV inh inactive[8.37 µM], Pf growth 48h inactive, Pf growth 96h inconclusive and AMA1 RON2 block inactive.
CN1CCN(c2ccccc2NC(=O)c2ccc(N3CCCC3)c([N+](=O)[O-])c2)CC1 was read as HCV inh inconclusive, Pf growth 48h inconclusive, Pf growth 96h inactive and AMA1 RON2 block inactive.
Screening O=C(CCNC(=O)c1ccccc1Cl)Nc1ccc2c(c1)OCCO2 returned AMA1 RON2 block inactive.
Cc1nc(SCc2ccccc2)c([N+](=O)[O-])[nH]1 was read as HCV inh inactive, Pf growth 48h inconclusive, Pf growth 96h inactive and AMA1 RON2 block inactive.
`CC1C(=O)Nc2ccc(S(=O)(=O)N3CCCCCC3)cc21` (stereo not drawn) gave HCV inh inactive, Pf growth 48h inconclusive, Pf growth 96h inactive and AMA1 RON2 block inactive.
`Cc1nc2oc3c(NCc4ccccc4)ncnc3c2c2c1COC(C)(C)C2` gave HCV inh inactive, Pf growth 48h 12µM, Pf growth 96h inconclusive and AMA1 RON2 block inactive.
Oc1ccccc1C=NC1=NN(c2cccc(C(F)(F)F)c2)CC1 was read as HCV inh inactive, Pf growth 48h inactive, Pf growth 96h 2.1µM and AMA1 RON2 block inactive.
COC(=O)c1ccc(C(=O)N(CCN(C)C)c2nc3c(Cl)cccc3s2)cc1 was read as HCV inh inactive, Pf growth 48h inactive, Pf growth 96h inactive and AMA1 RON2 block inactive.
CC1CCCCC1NCC(=O)Nc1ccccc1-c1ccccc1 (stereo not drawn) was read as HCV inh inactive, Pf growth 48h inconclusive, Pf growth 96h 14.7µM and AMA1 RON2 block inconclusive.
Screening CC1CCCC(NC(=O)C2COc3ccccc3O2)C1C (stereo not drawn) returned HCV inh inactive, Pf growth 48h inactive, Pf growth 96h inactive and AMA1 RON2 block inactive.
`CCN=C1SC(C(=O)Nc2ccc(OC)cc2)CC(=O)N1CC` (stereo not drawn) gave HCV inh inactive, Pf growth 48h inactive, Pf growth 96h inactive and AMA1 RON2 block inactive.
C[n+]1ccccc1/C=C/c1ccc([N+](=O)[O-])cc1 was read as HCV inh 10µM, Pf growth 48h 1.31µM, Pf growth 96h inactive and AMA1 RON2 block inactive.
